The AC50 is the midpoint of the concentration-response curve, whichever way the signal moves.

The results in this text go back to PubChem BioAssay (EPA / NIEHS).

Some compounds were tested as several samples or in several runs, with calls that do not always agree. Activity calls are given as the source filed them. Rule for the calls: active = hit-call score of the fitted dose curve at least 0.9, where 1 is the maximum; inactive = score below 0.9.

The test in a line: ATG_M_19_CIS: Attagene CIS-FACTORIAL HepG2 Assay for M19 Transcription Factor (Internal Marker) (AID 2282939). To be noted: HepG2 Attagene CIS-FACTORIAL M19 internal marker reporter; actives raise or lower the signal. As for the experimental part: ATG_CIS is a cell-based, multiplexed-readout assay that uses HepG2, a human liver cell line, with measurements taken at 24 hours after chemical dosing in a 24-well plate.ATG_M_19_CIS is one of 52 assay component(s) measured or calculated from the ATG_CIS assay. It is designed to make measurements of mRNA induction, a form of inducible reporter, as detected with fluorescence intensity signals by Reverse transcription polymerase chain reaction (RT-PCR) and Capillary electrophoresis technology.Data from the assay component ATG_M_19_CIS was analyzed into 1 assay endpoint. This assay endpoint, ATG_M_19_CIS, was analyzed with bidirectional fitting relative to DMSO as the negative control and baseline of activity. Using a type of inducible reporter, measures of mRNA for gain or loss-of-signal activity can be used to understand the background control at the transcription factor-level as they relate to the gene . Furthermore, this assay endpoint can be referred to as a secondary readout, because this assay has produced multiple assay endpoints where this one serves a background control function. To generalize the intended target to other relatable targets, this assay endpoint is annotated to the background measurement intended target family, where the subfamily is internal marker.
Human liver HepG2 cells are transiently transfected with multiple reporter transcription units (MRTUs) in 6-well plates using FuGene 6 reagent (Roche; 3 ml FuGene/1 mg DNA). The MRTU constructs are regulated by a cis-regulating element (promoter). […] A major difference between the CIS and TRANS system is that in CIS activities of endogenous TFs are measured, whereas the TRANS assay evaluates changes in activities of exogenous, chimeric NR-Gal4 proteins. […] At the end of 24 hour incubation, total RNA was isolated using TriZol reagent (Invitrogen). The isolated RNA is then reverse-transcribed using oligo(dT) primer and Mo-MLV reverse transcriptase (Invitrogen) with DNAse I (Ambion) treatment for 30 min. The one-tenth of the produced cDNA was amplified by PCR using Taq DNA polymerase (Invitrogen) and two reporter sequence-specific primers. The PCR products were fluorescently labeled by primer extension with 6-arboxyfluorescein (6-FAM) 5'-labeled reporter sequence-specific primer (2 min at 95 C, 20 s at 68 C and 10 min at 72 C) and these products were digested with 5U of HpaI (New England Biolabs) for 2h at 37 C. The fragments were purified using Qiaquick PCR columns (Qiagen), analyzed on an ABI 3130xL genetic analyzer (Applied Biosystems) with peak positions identified by using a set of X-rhodamine (ROX)-labeled MapMarker1000 molecular weight standards (BioVentures). The raw capillary electrophoresis data was processed using Attagraph software (Attagene).
Regarding `CCCC[N+](C)(CCCC)CCCC`, the compound was called inactive. Regarding `c1ccc2c(c1)-c1ccc3ccc4cccc5cc-2c1c3c45`, the outcome was inactive. Turning to `CCC(C)(C)C1CCC(OC)CC1` (stereo not given), the result was inactive. In the case of `CCCCC1CCCCC(=O)O1` (stereo not given), the compound was called inactive.

On to `CC=CC(=O)C1=C(C)C=CCC1(C)C`, for which the compound was called inactive. Same read-out and setting: in the case of `CCC(C)(C)c1cc(O)c(C(C)(C)CC)cc1O` it was “inactive”; in that of `CCCC1CCC(=O)CC1`, “inactive”; in that of `Nc1cc([N+](=O)[O-])ccc1C(=O)O`, “inactive”. On the same count and under the same terms, in the case of `CC(CCO)CC(C)(C)C` (stereo not given) it was “inactive”. With `C1=COCCC1`, the outcome was inactive. Regarding `CCCCC/C=C\C=C\C(=O)OCC`, the compound was called inactive. Still for that read-out and setting: in the case of `NNC(=O)OCc1ccccc1` it was “inactive”; in that of `CCCCOCC(C)OCC(C)O` (stereo not given), “inactive”; in that of `CCCCCCC(C)O` (stereo not given), “inactive”. On to `CC(=O)C1=C(C)[C@@H]2C[C@@]3(C1)[C@H](C)CC[C@H]3C2(C)C`, for which the AC50 was 100 µM (active). On to `C#C[C@]1(O)CC[C@H]2[C@@H]3CCc4cc(O)ccc4[C@H]3CC[C@@]21C`, for which the call was inactive and the half-maximal activity concentration (AC50) is 171 µM (active). Turning to `CN(C)CCC=C1c2ccccc2CCc2ccccc21`, the result was inactive.

`CCCCCCCCOC(C)=O`: the outcome was inactive.

For the compound `COC(=O)c1cccc(C(=O)OC)c1`, the compound was called inactive. Consider `O=C(O)c1ccc(C(=O)O)c(C(=O)O)c1`, for which the call was inactive. The same measure, in the same setting: in the case of `ClCCOCCOCCCl` it was “inactive”; in that of `CCCCOC(=O)C(C)OC(=O)CCC` (stereo not given), “inactive”. Same read-out and setting: next, `NC(N)=S`: “inactive”; `Nc1ccc(N)c([N+](=O)[O-])c1`: “inactive”. In the case of `[Na+]`, the call was inactive. On to `CC(C)COC(=O)c1ccccc1O`, for which the compound was called inactive.

Turning to `CC(C)COC(=O)c1ccccc1`, the compound was classed as inactive. The same measure, in the same setting: next, `Cc1ccncc1`: “inactive”; `CCCCCCCOC(C)=O`: “inactive”; `N#CCCNCCC#N`: “inactive”. Still for that read-out and setting: in the case of `CC1(C)CC(=O)CC(C)(C)N1` it was “inactive”.

As to `CC(C)(C)c1ccc(S)cc1`, the outcome was inactive. The same measure, in the same setting: next, `O=C1OCc2ccccc21`: “inactive”. Still for that read-out and setting: in the case of `CN(C)C(=O)Nc1ccccc1` it was “inactive”. The same measure, in the same setting: in the case of `O=C(O)c1ccccc1O` it was “inactive”. Regarding `CC(C)C(=O)c1ccccc1`, the compound was classed as inactive. Turning to `CC(C)(O)CCc1ccccc1`, the outcome was inactive.

Take `C/C=C(\C)C(=O)OC/C=C(\C)CCC=C(C)C`: the compound was called inactive. Regarding `CC1=CCC(C(C)C)=CC1`, the result was inactive.
